Records with an inconclusive call do not appear. A call without a number means that no potency is given here. The source made the active and inactive calls. Calls follow the shape of the dose curve; as a rule, active = well fitted inhibition curve with a large enough effect; inconclusive = small, poorly fitted or top-dose-only effect; inactive = no such curve, though single readings can be large or run the other way.
system: not listed separately; assay: ZIKV-mCherry secondary qHTS for Zika virus inhibitors (AID 1347158); settings: Vero cells, ZIKV-mCherry infection imaging, 48-72 h; series mostly up to 49.2 µM
In short: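 Vero cells, 5,000/well, plated overnight at 37 °C, then compound added and infected with recombinant ZIKV-mCherry at MOI 1 for 48-72 h. PFA-fixed, Hoechst nuclear stain, high-content imaging; cells with mCherry intensity above 450 RFU scored infected, reported as percent infection.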
Potency is read from the fitted curve at half-maximal effect.

Row | Compound | Potency
1 | Cc1ccc(-n2[nH]c(C)c(N=Nc3cccc(-c4cccc(C(=O)O)c4)c3O)c2=O)cc1C | inactive
2 | CC(C)c1cc(C(C)C)c(CC(=O)NS(=O)(=O)Oc2c(C(C)C)cccc2C(C)C)c(C(C)C)c1 | 3.16 µM (active)
3 | CCCCCCCCc1ccc(CCC(N)(CO)CO)cc1 | inactive

system: not listed separately; assay: Confirmatory screen NINDS Rhodamine qHTS for Zika virus inhibitors (AID 1347161); settings: purified enzyme assay, Rhodamine110 substrate fluorescence, 15 min; series mostly up to 114 µM; also: nearly all actives have a fitted effect of over 60% in size
In short: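 Each compound, titrated, sat 15 min with 25 nM linked protease before 1.5 microM Rhodamine110 substrate went in. Fluorescence gain over the next 15 min, in pH 8.0 Tris with Tween 20, gave Hill-fitted curves.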

Row | Compound | Potency
4 | c1cc(N[C@@H]2CCNC2)nc(-c2cnc3ccc(-c4cn[nH]c4)cn23)c1 | inactive
5 | Cc1ccc(-n2[nH]c(C)c(N=Nc3cccc(-c4cccc(C(=O)O)c4)c3O)c2=O)cc1C | 2.21 µM (active)
6 | CC(C)c1cc(C(C)C)c(CC(=O)NS(=O)(=O)Oc2c(C(C)C)cccc2C(C)C)c(C(C)C)c1 | 2.21 µM (active)
7 | CCCCCCCCc1ccc(CCC(N)(CO)CO)cc1 | inactive
8 | C[C@@H](NCc1cc2ccccc2[nH]1)c1cccc2ccccc12 | inactive

system: Zika virus NS2B-NS3 protease (linked); assay: 384 well plate NINDS AMC confirmatory qHTS for Zika virus inhibitors (AID 1347163); settings: Recombinant NS2B-NS3 protease, Ac-VKTGKR-AMC fluorescence; series mostly up to 1 mM; also: nearly all actives have a fitted effect of over 50% in size
In short: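 Linked protease 5/30/60 nM final; cpds up to 1 mM final, ~15 min preinc. Substrate Ac-VKTGKR-AMC 30 microM final. RT, dark, 25 min; FI ex 355/em 460; normalized to no-enzyme/no-inhibitor ctrls.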

Row | Compound | Potency
9 | Cc1ccc(-n2[nH]c(C)c(N=Nc3cccc(-c4cccc(C(=O)O)c4)c3O)c2=O)cc1C | 178 µM (active)
10 | CC(C)c1cc(C(C)C)c(CC(=O)NS(=O)(=O)Oc2c(C(C)C)cccc2C(C)C)c(C(C)C)c1 | 3.16 µM (active)
11 | CCCCCCCCc1ccc(CCC(N)(CO)CO)cc1 | 70.8 µM (active)

system: Zika virus NS2B-NS3 protease (linked construct); assay: 384 well plate NINDS Rhodamine confirmatory qHTS for Zika virus inhibitors (AID 1347164); settings: rhodamine-110 peptide substrate fluorescence; series mostly up to 100 µM; also: nearly all actives have a fitted effect of over 65% in size
In short: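 Compounds are incubated about 15 minutes with linked protease (5, 30 or 60 nM final). Rhodamine 110-tagged Ac-LKRR substrate (10 microM final) is added and fluorescence measured after 25 minutes.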

Row | Compound | Potency
12 | Cc1ccc(-n2[nH]c(C)c(N=Nc3cccc(-c4cccc(C(=O)O)c4)c3O)c2=O)cc1C | 7.94 µM (active)
13 | CC(C)c1cc(C(C)C)c(CC(=O)NS(=O)(=O)Oc2c(C(C)C)cccc2C(C)C)c(C(C)C)c1 | inactive
14 | CCCCCCCCc1ccc(CCC(N)(CO)CO)cc1 | inactive

From PubChem BioAssay (NCATS)
